Assay outcomes deposited in PubChem BioAssay by National Center for Advancing Translational Sciences (NCATS).
BLM inh = blocks DNA unwinding by human BLM helicase. P54132. recombinant BLM DNA unwinding, fluorescence dequenching. Potency, µM (doses to about 56.1 µM), for the others: at the top dose activity change, negative = inhibition, usual class: inhibitors. 0.2% of 350,000 active;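 note: potency is the fitted concentration of half-maximal effect; plate controls were vehicle for no effect and no enzyme for full effect; nearly all actives have a fitted effect of over 35% in size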
RECQ1 helicase = inhibitors of human RECQ1 DNA helicase. P46063. RECQ1 DNA unwinding, red fluorescence kinetic read. Potency, µM (highest dose often 57.3 µM), for inactives: top-dose activity, negative = inhibition, most hits filed as inhibitors. 0.54% of 240,000 active;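 note: potency is the fitted concentration of half-maximal effect; plate controls were vehicle for no effect and no enzyme for full effect; nearly all actives have a fitted effect of over 30% in size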
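50 nM RECQ1T1 preincubated 15 min with compound in Tris pH 8.0 buffer with MgCl2, DTT, Tween-20 and 2.5 ug/ml poly(dI-dC); started with 200 nM TAMRA/BHQ-2 forked duplex and 2 mM ATP. Unwinding read as fluorescence (525/598 nm), two reads 2 h apart.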
APEX1 inh = inhibitors of human APE1 endonuclease; P27695; recombinant APE1, TAMRA/BHQ-2 abasic DNA cleavage fluorescence; Potency, µM (highest dose often 65.8 µM), for the others: at the top dose activity change, negative = inhibition, usual class: inhibitors; AID 2517; 0.35% of 350,000 active;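 note: potency is the fitted concentration of half-maximal effect; plate controls were vehicle for no effect and reference inhibitor for full effect; nearly all actives have a fitted effect of over 55% in size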
Target sequence (P27695 whole entry, looked up): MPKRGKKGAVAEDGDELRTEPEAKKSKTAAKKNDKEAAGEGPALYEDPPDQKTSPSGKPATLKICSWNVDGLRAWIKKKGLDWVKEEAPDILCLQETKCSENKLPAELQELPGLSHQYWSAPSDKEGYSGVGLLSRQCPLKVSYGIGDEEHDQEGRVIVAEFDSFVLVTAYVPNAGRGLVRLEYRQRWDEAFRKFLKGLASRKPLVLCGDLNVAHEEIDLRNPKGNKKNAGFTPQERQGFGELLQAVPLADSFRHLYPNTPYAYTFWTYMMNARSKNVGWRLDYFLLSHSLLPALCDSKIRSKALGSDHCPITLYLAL
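Compound pre-exposure to 0.75 nM APE1, 15 min at ambient temperature. Reaction initiated with 50 nM TAMRA/BHQ-2 THF substrate, read immediately in kinetic mode, 525 nm excitation, 598 nm emission.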
JMJD2E inh = JMJD2E (human) inhibition; B2RXH2; JMJD2E catalytic domain, FDH-coupled NADH fluorescence (FDH is formaldehyde dehydrogenase); Potency, µM (top dose mostly 57.1 µM), for inactives: top-dose activity change, negative = inhibition, most hits filed as inhibitors; 1.6% of 230,000 active; active = well fitted inhibition curve with a large enough effect, not every such curve was filed as active; inconclusive = small, poorly fitted or top-dose-only effect, or another doubt; inactive = no such curve, though single readings can be large or run the other way;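 note: potency is the fitted concentration of half-maximal effect; 0% = wells with enzyme and -100% = buffer wells without enzyme; nearly all actives have a fitted effect of over 50% in size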
Target sequence (B2RXH2 1-337 limits assumed): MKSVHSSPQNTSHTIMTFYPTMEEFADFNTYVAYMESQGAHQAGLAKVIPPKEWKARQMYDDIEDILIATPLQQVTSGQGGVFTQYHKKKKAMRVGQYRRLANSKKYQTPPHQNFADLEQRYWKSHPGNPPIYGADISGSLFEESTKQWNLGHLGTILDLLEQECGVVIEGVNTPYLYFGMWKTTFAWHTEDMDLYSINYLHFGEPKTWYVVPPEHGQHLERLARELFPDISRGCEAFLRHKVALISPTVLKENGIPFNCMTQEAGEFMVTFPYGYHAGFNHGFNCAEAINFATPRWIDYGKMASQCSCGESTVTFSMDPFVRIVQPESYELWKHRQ
PKM2 activator = PKM2 (human) enzyme activation; purified PKM2, Kinase-Glo ATP luminescence, activation; response scale: 0% is enzyme alone, no compound; Potency, µM (highest dose often 57.5 µM), without a hit: top-dose activation, hits mostly activators; 0.34% of 260,000 active; AID 1631; note: potency is the fitted concentration of half-maximal effect; % is set by controls: 0 for no effect and ±100 for the full control effect; nearly all actives have a fitted effect of over 55% in size
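Kinase-Glo luminescence reports ATP generated from ADP (0.1 mM) and PEP (0.5 mM) by purified hPK-M2 after 1 h at room temperature, pH 7.2 imidazole buffer; intermediate enzyme activity allows detecting inhibitors and activators.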
HeLa tox = HeLa cytotoxicity, CellTiter-Glo readout; shares compounds with PKM2 activator; HeLa viability, CellTiter-Glo ATP luminescence, 24 h; activity change, negative = cytotoxicity, % at 57.5 µM; 230 tested, under 10 active; AID 1898; note: % of control where 0% means no effect
Starred values were filed as active, the others as inactive; i = inactive; u = inconclusive; x = no result shown; ! = a repeat was not active; [ ] = dose if it differs, or a comment. The sample as a whole holds a higher share of hits than the screen did. Unless noted, calls come from the whole dose curve; as a rule, active = well fitted curve in the direction sought with a large enough effect; inconclusive = small, poorly fitted or top-dose-only effect, or another doubt; inactive = no such curve, though single readings can be large; an effect the other way counts as inactive or inconclusive.

SMILES | BLM inh | RECQ1 helicase | APEX1 inh | JMJD2E inh | PKM2 activator | others
CCOC(=O)C1(CCc2ccccc2)CCN(Cc2cccc3c2OCO3)CC1 | -6% | i | 0% | 3% | 32µM*
O=c1[nH]c(=O)n(Cc2ccco2)c(O)c1C=NCc1cccs1 | -5% | -9% | 2% | -1% | 28µM*
COc1ccc(C2CC(c3c(O)n(CCc4ccccc4)c(=O)[nH]c3=O)=NN2)cc1OC (stereo unspecified) | -1% | -12% | 3% | u | 0%
C=C(C)C(N)=O | x | -11% | 15% | x | x
Nc1c(C(=O)NCC2CCCO2)c2nc3ccccc3nc2n1Cc1ccco1 (stereo unspecified) | 3% | -15% | 5% | 2% | 18µM* | HeLa tox=-17
O[N+]1=CC=CCC1=S.On1ccccc1=S.[Zn] | -21% | i | -4% | 2.5µM* | x
CN(C(=O)Oc1ccc(Cl)c2cccnc12)c1ccccc1 | -4% | i | 1% | 11% | 5%
NC(N)=NC(=O)c1nc(Cl)c(N)nc1N | u | 6% | 40µM*! | u | 1%
O=C(O)c1ccc[nH]c1=S | 0% | -5% | 3% | 18µM* | 7%
C[C@]12CC[C@H]3[C@@H](CCC4=CC(=O)CC[C@@H]43)[C@@H]1CC[C@@H]2OC(=O)CCc1ccccc1 | x | x | -4% | x | x
CNc1ccc2nc3ccccc3[n+](C)c2c1 | 18µM* | x | 21µM* | x | x
Cc1ccc(-n2c(C)cc(/C=C3/C(=O)NC(=O)N(Cc4ccco4)C3=O)c2C)cc1 | -15% | u | u | -9% | -2%
COc1cc(NS(=O)(=O)c2ccc(NC(=S)NC(=O)CC(C)C)cc2)nc(OC)n1 | -6% | 1% | u | 2% | -17%
O=NN(CCO)CCO | x | -15% | 13% | x | x
CCSc1nnc([C@@H](N)Cc2c[nH]c3ccccc23)o1 | 1% | -7% | -5% | u | -3%
Cc1ccc(N2C(=O)/C(=C/c3ccc(CN(CCC#N)S(C)(=O)=O)o3)C(=O)NC2=S)cc1C | -17% | 25µM* | u | 0% | u
C[n+]1c2ccccc2nc2ccc(NCCO)cc21 | 18µM* | x | 27µM* | x | x
CO/N=C(/C(=O)NC1C(=O)N2C(C(=O)O)=C(CSc3nc(=O)c(O)nn3C)CSC12)c1csc(N)n1 (stereo unspecified) | -5% | -3% | u | -17% | x
c1cncc(C2Nc3cccc4cccc(c34)N2)c1 | -2% | u | 25% | 5µM* | 4%
CCCOc1ccc(N2C(=O)CC(N3CC=C(c4ccccc4)CC3)C2=O)cc1 (stereo unspecified) | -8% | -1% | 3% | -9% | 2%
CN(C)CCN=Cc1c(O)n(Cc2ccco2)c(=O)[nH]c1=O | -4% | -19% | 11% | 9% | -6%
CC(=O)Oc1ccc(Cl)c2cccnc12 | 1% | 7% | 3% | 18µM* | x
Cc1cccc(N2C(=O)NC(=O)/C(=C\c3cccn3-c3ccc(Cl)cc3)C2=O)c1 | -22% | 32µM* | 0% | 9% | 1%
Cc1cccc(N2C(=O)/C(=C/c3ccc(CN(CCC#N)S(C)(=O)=O)o3)C(=O)NC2=S)c1 | -8% | 18µM* | u | -21% | 21%
C=CC=O | x | 3% | 3% | x | x
SMILES | BLM inh | RECQ1 helicase | APEX1 inh | JMJD2E inh | PKM2 activator | others
CC(=O)C1CCC2C3CCC4=CC(=O)CC[C@@]4(C)C3CC[C@]12C (stereo partly specified) | -5% | i | -3% | -7% | x
CCCCCCCCCOc1ccc2[nH]cc(CCN)c2c1 | 15% | -7% | -2% | 25µM*! | -3%
c1ccc(CN2CCC3(CCc4ccccc43)CC2)cc1 | -9% | -13% | u | 4% | x
CCOC(=O)c1c(-n2c(C)cc(/C=C3\C(=O)NC(=O)N(C)C3=O)c2C)sc2c1CCCC2 | -1% | -11% | -3% | 2% | 16µM*
COC1=CC(=O)O[C@H](/C=C/c2ccc3c(c2)OCO3)C1 | 5% | 6% | 2% | x | x
Cc1cccc(N2C(=O)NC(=O)/C(=C\C=C\c3ccco3)C2=O)c1 | -21% | 22µM* | u | -12% | u
Cc1ccc(N2C(=O)NC(=O)/C(=C\C=C\c3ccco3)C2=O)cc1C | -3% | 28µM* | 5% | -11% | u
Cc1ccc(-n2c(O)c(/C=N/N3CCCCC3c3cccnc3)c(=O)[nH]c2=S)cc1 (stereo unspecified) | -5% | 32µM* | -6% | 0% | 0%
Oc1cccc2cccnc12 | 0% | 8% | 4% | 11µM* | -3%
O=c1cc(CO)occ1O | -1% | -15% | -1% | 25µM* | x
Cn1ccnc1 | x | i | u | 7% | x
CSc1nnc([C@@H](N)Cc2c[nH]c3ccccc23)o1 | 0% | i | 13% | 4.5µM* | -3%
CCCCCOC(=O)c1ccccc1C(=O)OCCCCC | x | -8% | 3% | x | x
